Source: PubChem (The Scripps Research Institute Molecular Screening Center)
In the library only some 3.5% were active in any assay of this set; here they are far more common.
GPR151 ag – human GPR151 activation. Q8TDV0. PathHunter beta-arrestin GPR151 cells, luminescence. activation, % at 11.2 µM. 1% of 650,000 active; in the data active means activation above about 4.9%;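 further: 0% = median of compound wells and 100% = cells with positive control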
Target sequence (Q8TDV0 whole entry, looked up): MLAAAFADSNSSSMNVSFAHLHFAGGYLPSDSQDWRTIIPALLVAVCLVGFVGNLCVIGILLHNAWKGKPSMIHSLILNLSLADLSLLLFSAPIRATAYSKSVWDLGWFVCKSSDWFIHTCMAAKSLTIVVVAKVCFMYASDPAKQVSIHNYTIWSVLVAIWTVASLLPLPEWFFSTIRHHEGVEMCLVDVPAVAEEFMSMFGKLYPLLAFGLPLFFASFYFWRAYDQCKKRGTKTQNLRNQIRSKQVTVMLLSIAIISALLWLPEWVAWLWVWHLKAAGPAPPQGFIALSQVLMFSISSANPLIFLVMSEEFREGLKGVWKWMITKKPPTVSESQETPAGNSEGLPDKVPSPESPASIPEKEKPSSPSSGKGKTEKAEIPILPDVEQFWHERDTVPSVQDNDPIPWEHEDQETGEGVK
TEAD-YAP inh – TEAD-YAP interaction inhibition | inhibition, % at 9.12 µM | HEK-TIYL cells, TEAD-Gal4/YAP UAS-luciferase luminescence | 1.4% of 640,000 active | AID 1259422; in the data active means inhibition above about 32%;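 further: 0% = median of test compound wells and 100% = reference inhibitor wells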
FBW7 activator – activators of human E3 ligase FBW7; normalized activity (activation), % at 26.1 µM; Q969H0; 0.13% of 650,000 active; AlphaScreen FBW7–phospho-cyclin E peptide binding, activator screen; AID 1259310; in the data active means normalized activity above about 1.9%;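 further: purified mutant Fbw7 with reduced substrate affinity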
MITF inh – inhibitors of human MITF. O75030. AlphaScreen MITF homodimerization, bead proximity signal. inhibition, % at 2.6 µM. 0.91% of 650,000 active; in the data active means inhibition above about 50%;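 further: 0% = vehicle wells with protein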
GPR151 conf act – human GPR151 activation, confirmation screen. shares compounds with GPR151 ag. GPR151 PathHunter beta-arrestin cells, luminescence, 90 min; % of EA-reagent control over plate median. 6,700 tested, under 10 active. activation, % at 11.2 µM;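 active means mean percent activation across replicates above the confirmation screen cutoff of 4.91%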
GPR119 ag – GPR119 activation, counter-screen for GPR151 activators | shares compounds with GPR151 ag | GPR119 PathHunter beta-arrestin cells, luminescence, 90 min; 0 = compound-well median, 100 = enzyme-acceptor control | activation, % at 11.2 µM | 0.3% of 6,700 active;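 active means mean percent activation in the counterscreen above 29.09%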;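 further: counterscreen on off-target GPR119 to flag nonselective hits from the GPR151 activator screen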
Numbers without * were called inactive; . = not tested or not shown.

SMILES | GPR151 ag | TEAD-YAP inh | FBW7 activator | MITF inh | GPR151 conf act | GPR119 ag
CCCNc1nc(Nc2nccc3ccccc23)ncc1C | 5.1* | 39* | 0 | 0 | 0 | -1
Clc1ccc(C2C3=C(Nc4ncnn42)c2ccccc2CCC3)cc1 (stereo not drawn) | 6.0* | -6 | 0 | -3 | 0 | 4
O=C(Nc1ccc(Cl)cc1)C1CC(c2ccccc2O)=NO1 (stereo not drawn) | 5.5* | -11 | 0 | -4 | -1 | -17
CCc1c(C)sc(NC(=S)NCc2ccc(S(N)(=O)=O)cc2)c1C(=O)OC | 6.3* | -6 | 0 | 12 | -1 | -12
COc1ccc(/C=N/Nc2ccc([N+](=O)[O-])cc2[N+](=O)[O-])c(O)c1 | -1 | 13 | 1 | 1 | . | .
CC(=O)N=c1nc(-c2ccccc2)n(-c2ccccc2)s1 | 6.9* | -16 | 0 | -11 | -1 | -10
Cc1nn(C(=O)Cn2ccc([N+](=O)[O-])n2)c(C)c1I | 5.3* | 5 | 1 | 3 | 0 | 1
O=C(NC1CC1)c1csc(N2CCN(Cc3ccc4c(c3)OCO4)CC2)n1 | -1 | -8 | 0 | 2 | . | .
Cc1ccc(C)c(OCC(=O)O/N=C(\N)c2ccc(I)cc2)c1 | 5.5* | 3 | 0 | -14 | 0 | -2
O=C(O)CSc1nc2ccccc2n1CCOc1ccccc1 | 6.4* | 5 | 0 | -2 | 0 | 3
COc1cc2[nH]c(=S)nc(NCCCN3CCCC3)c2cc1OC | 1 | -2 | 0 | -3 | . | .
C=CCOC(=O)/C(=C\c1ccco1)NC(=O)c1ccc(Br)cc1 | 3 | -3 | 0 | -2 | . | .
CC(C)CC(=O)NS(=O)(=O)c1ccc(NC(=O)c2ccc(Cl)cc2)cc1 | 2 | 1 | 0 | 14 | . | .
CCCCNC(=O)CC1Nc2c3ccccc3nc(=S)n2C1=O (stereo not drawn) | 9.6* | -5 | 0 | 14 | -2 | -15
COc1ccc(CCNC(=O)c2ccc3c(c2)ncn3-c2ccc(C)cc2C)cc1OC | 0 | 15 | 0 | 11 | . | .
COc1ccc(S(=O)(=O)N2CCCCC2)cc1NC(=O)c1cc(C)nc2ccccc12 | 2 | 6 | 0 | 7 | . | .
O=C(CN1C(=O)C2C3C=CC(C3)C2C1=O)N1CCN(c2ccccc2)CC1 (stereo not drawn) | 5.5* | -3 | 0 | 15 | 0 | 0
O=C(Nc1ccc(S(=O)(=O)Nc2nccs2)cc1)C(Cl)Cl | 1 | 3 | 0 | 4 | . | .
Cc1cc(Nc2ccc3c(c2)OCO3)nc(Nc2ccc(N3CCOCC3)cc2)n1 | 10.0* | 93* | 0 | 18 | 2 | 71*
O=C1C2C(c3ccccc3)C=CC(c3ccccc3)C2C(=O)N1c1cccc2cccnc12 (stereo not drawn) | 0 | 8 | 0 | 7 | . | .
CS(=O)(=O)Nc1ccc(C(=O)Nc2cccc(Br)c2)cc1 | 0 | -1 | 0 | 5 | . | .
Cc1cc2[nH]c(=O)c(=O)[nH]c2cc1S(=O)(=O)NC1CCC(C)CC1 (stereo not drawn) | 7.4* | -6 | 0 | 2 | 1 | 3
CC(=O)N1c2ccc(S(=O)(=O)N3CCCC3C(=O)Nc3nc(C)cs3)cc2CC1C (stereo not drawn) | 5.0* | 10 | 0 | 5 | 0 | 2
CC(C)N(CCNC(=O)c1csc(N2CCCC2CO)n1)C(C)C (stereo not drawn) | -1 | -6 | 0 | -1 | . | .
COc1ccc(Cl)cc1C(=O)NC1C2CC3CC(C2)CC1C3 (stereo not drawn) | 5.0* | 8 | 0 | 8 | 1 | 1
SMILES | GPR151 ag | TEAD-YAP inh | FBW7 activator | MITF inh | GPR151 conf act | GPR119 ag
O=C(NCCN1CCNCC1)c1c(O)c2c([nH]c1=O)CCCC2 | 2 | 7 | 0 | 3 | . | .
CCN(CC)c1cc(NCCO)c([N+](=O)[O-])c2nonc12 | 5.9* | 5 | 0 | 16 | -1 | -12
COC(=O)c1c(NC(=S)Nc2cnccn2)sc2c1CCC(C)C2 (stereo not drawn) | 2 | -2 | 0 | 1 | . | .
COC(=O)c1cc(NC(=O)c2ccc(F)cc2)c(=O)n2c(=O)c3c(C)c(C)sc3[nH]c12 | 5.4* | 2 | 0 | 2 | 1 | 2
COc1ccc(-c2noc(CSc3nnc(C)n3-c3ccccc3)n2)cc1OC | -1 | -4 | 0 | -8 | . | .
O=C(Cn1ncc2c(Cl)cccc21)NCc1cccc(Br)c1 | 6.5* | -9 | 0 | 0 | 0 | 0
